From PMC5540273 (PLoS ONE, 2017)

Key:
Conditions in all cases: concentration: 1 μM, replicates: in singlicate; n = 1
[1] = system: TNNI3K
[2] = system: T1, TRKA
T1 construct: gene NTRK1

[3] = system: TRKB
[4] = system: T2, TRKC
T2 construct: gene NTRK3

[5] = system: TRPM6
[6] = system: TSSK1B
[7] = system: TSSK3
[8] = system: TTK
[9] = system: TXK
[10] = system: TYK2(JH1domain-catalytic)
[11] = system: TYK2(JH2domain-pseudokinase)
[12] = system: TYRO3
[13] = system: ULK1
[14] = system: ULK2
[15] = system: ULK3
[16] = system: T3, VEGFR2
T3 construct: gene KDR

[17] = system: T4, VPS34
T4 construct: gene PIK3C3

[18] = system: VRK2
[19] = system: WEE1
[20] = system: WEE2
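Note: KINOMEscan kinase panel screen.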

| Structure (SMILES) | %Inh [1] | %Inh [2] | %Inh [3] | %Inh [4] | %Inh [5] | %Inh [6] | %Inh [7] | %Inh [8] | %Inh [9] | %Inh [10] | %Inh [11] | %Inh [12] | %Inh [13] | %Inh [14] | %Inh [15] | %Inh [16] | %Inh [17] | %Inh [18] | %Inh [19] | %Inh [20] |
| --- | --- | --- | --- | --- | --- | --- | --- | --- | --- | --- | --- | --- | --- | --- | --- | --- | --- | --- | --- | --- |
| COc1cc(Nc2nccc(N3CCC(NC(=O)Nc4ccc5c(c4)OCO5)C3)n2)cc(OC)c1OC (stereo not drawn) [GSK1379766] | 0% | 57% | 43% | 73% | 47% | 8% | 9% | 0% | 38% | 38% | 52% | 0% | 14% | 14% | 86% | 7% | 0% | 0% | 0% | 0% |
| Cc1ccc(Nc2ccnc(Nc3ccc(C)c(F)c3)n2)cc1O.Cl [GW582868] | 0% | 0% | 50% | 35% | 0% | 11% | 8% | 0% | 12% | 31% | 74% | 29% | 12% | 0% | 10% | 0% | 0% | 48% | 0% | 17% |
| COC(=O)Nc1nc2ccc(Oc3ccc(CC(=O)Nc4cc(C(F)(F)F)ccc4F)cc3)cc2[nH]1 [GW680903] | 70% | 0% | 37% | 49% | 16% | 0% | 24% | 0% | 8% | 23% | 24% | 0% | 0% | 0% | 0% | 63% | 0% | 13% | 1% | 0% |
| Cc1ccc(-c2ccc3occ(-c4ccc(S(C)=O)cc4)c3c2)nn1 (stereo not drawn) | 0% | 0% | 0% | 11% | 0% | 0% | 0% | 8% | 2% | 1% | 18% | 0% | 0% | 0% | 0% | 0% | 61% | 0% | 0% | 0% |
| CC(C)c1nc(-c2ccc(F)c(NS(=O)(=O)c3c(F)cccc3F)c2)c(-c2ccnc(Nc3ccc(N4CCOCC4)nc3)n2)s1 [GSK1804250] | 18% | 98% | 0% | 0% | 7% | 15% | 24% | 52% | 85% | 39% | 0% | 86% | 9% | 19% | 50% | 47% | 0% | 11% | 5% | 16% |
| N#Cc1cnc2cc(-c3cnc(CNCCN4CCOCC4)s3)ccc2c1Nc1ccc(Oc2ccccc2)cc1 [GW664114] | 2% | 55% | 42% | 46% | 48% | 1% | 8% | 0% | 71% | 0% | 36% | 84% | 10% | 0% | 48% | 12% | 0% | 8% | 7% | 23% |
| COC(=O)Nc1nc2ccc(Oc3ccc(NC(=O)Nc4cc(C(F)(F)F)ccc4F)cc3)cc2[nH]1.Cl [GW654607] | 92.4% | 100% | 94.8% | 98.9% | 26% | 100% | 6% | 17% | 0% | 8% | 1% | 66% | 15% | 0% | 58% | 92.3% | 0% | 0% | 31% | 0% |
| CN1CCN(Cc2ccc(NC(=O)Nc3ccc(N(C)c4ccnc(Nc5ccc(CS(C)(=O)=O)cc5)n4)cc3)cc2)CC1.Cl [GW827654] | 46% | 91.4% | 92% | 92.5% | 0% | 0% | 47% | 28% | 85% | 97.9% | 87% | 35% | 0% | 51% | 95.9% | 99.9% | 42% | 65% | 0% | 27% |
| O=C(O)C(F)(F)F.O=c1[nH]ccc2nc(N[C@@H]3CCNC3)nc(Nc3cc(Cl)cc(Cl)c3)c12 [GSK2188764] | 39% | 100% | 76% | 62% | 37% | 75% | 85% | 87% | 0% | 80% | 28% | 0% | 99.8% | 99.9% | 97.4% | 15% | 78% | 94% | 0% | 0% |
